Source: PubChem BioAssay (NCATS)
A number with no mark means an inactive call. Records with an inconclusive call do not appear. Calls of active or inactive are those of the source. Unless noted, the call rests on the fitted dose curve; in most records, active means well fitted curve in either direction with a large enough effect (not every such curve was filed as active); inconclusive means small, poorly fitted or top-dose-only effect, or another doubt; inactive means flat fitted curve, though single readings scatter.

How the values were obtained:
[1] = AP1 Signaling Pathway (AID 357); details: ME-180 AP-1-bla reporter, EGF-induced, beta-lactamase ratio, 5 h; at 7.69 µM (top of the series) unless noted;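 further: ME-180 reporter cells stimulated with EGF at its EC50 level; on the % scale 0 is the no-effect control and ±100 the full control effect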
Procedure, shortened: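 Read-out was the 460nm/530nm emission ratio (excitation 405nm) after CCF4 loading for 2.5 hours at room temperature. Cells carried an AP-1-driven beta-lactamase reporter, were stimulated with EC50 EGF plus compound for 5 hours, and AC50 values came from titrations.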

[2] = biological target: Cytochrome P450 1A2 (Homo sapiens) (UniProt P05177); experiment: p450-cyp1a2 (AID 410; calls by dose curve; further: potency means the concentration at half of the fitted maximal effect;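 on activity change, negative = inhibition: -100% = full effect of reference inhibitor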); details: recombinant CYP1A2, luciferin-ME demethylation, luminescence; series mostly up to 57 µM
Procedure, shortened: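 Luminescent demethylation readout: Luciferin-ME (100uM, equal to Km) turned over by 20nM CYP1A2 for 60 min at room temperature after NADPH regeneration addition, following 10 min compound preincubation. Normalization used 57 uM furafylline as full inhibition.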

[3] = NFAT Signaling Pathway (AID 444); details: Jurkat NFAT-bla M1, carbachol, beta-lactamase ratio, 5 h; at 7.69 µM (top of the series) unless noted;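 further: carbachol stimulus at about its EC50 of 1 µM final; on the % scale 0 is the no-effect control and ±100 the full control effect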
Procedure, shortened: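 Jurkat cells carrying an NFAT-driven β-lactamase reporter and co-transfected muscarinic M1 receptor were treated with compound plus carbachol (1 uM final, an EC50 level) for 5 h at 37 °C. CCF4 loading followed for 1 h at RT; 460/530 nm ratio gave %activity.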

[4] = Stat Signaling Pathway (AID 446); details: ME-180 SIE beta-lactamase reporter, IL-6 stimulated, 5 h; at 7.69 µM (top of the series) unless noted;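 further: ME-180 cervical cancer cells given 40 pM IL-6 alongside compound; SIE-controlled beta-lactamase reporter measured as 460/530 nm FRET emission ratio; on the % scale 0 is the no-effect control and ±100 the full control effect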
Procedure, shortened: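 FRET read-out (405 nm excitation, 460/530 nm emission) of a beta-lactamase reporter under a STAT-inducible element in ME-180 cervical carcinoma cells. Cells with compound receive 40 pM IL-6 for 5 h. Values are normalised to AC90 stimulation and AC90 JAK-inhibitor controls.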

[5] = biological target: Glucocorticoid receptor (Homo sapiens) (UniProt P04150); experiment: GR-GFP Redistribution (AID 450;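 active means compounds whose dose series gives a full or clear partial fitted curve of increased nuclear translocation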; further: potency means the concentration at half of the fitted maximal effect); details: U2OS GR-GFP nuclear translocation, laser cytometry, 2 h
[6] = biological target: Glucocorticoid receptor (Homo sapiens) (UniProt P04150); experiment: GR-EFC Redistribution (AID 451; calls by dose curve; further: potency means the concentration at half of the fitted maximal effect); details: CHO-K1 GR-EFC translocation, beta-gal luminescence, 2 h
Procedure, shortened: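 CHO-K1 cells stably expressing nuclear-localized β-gal enzyme acceptor and GR fused C-terminally to the enzyme donor fragment; ligand-driven nuclear translocation restores β-gal by complementation. Compounds titrated up to 46 uM final, 2 h at 37 °C; luminescence read.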

[7] = biological target: Mitogen-activated protein kinase 10 (Mus musculus) (UniProt Q61831); experiment: JNK3 AlphaScreen Assay (AID 530); details: JNK3 lysate, c-Jun phosphorylation; series mostly up to 57.1 µM;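 further: kinase came from lysate of stimulated human HepG2 cells; signal reports phosphorylation of biotinylated GST-cJun 1-79 at Ser73 with 10 µM ATP; on the % scale 0 is the no-effect control and ±100 the full control effect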
Procedure, shortened: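 Phosphorylation of biotinylated GST-cJun(1-79) at Ser73 is measured by AlphaScreen proximity luminescence. Enzyme is JNK3 in HepG2 lysates activated with interleukin-1beta and tumor necrosis factor alpha; ATP is 10 uM final.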

[8] = biological target: 3',5'-cyclic-AMP phosphodiesterase 4B (Homo sapiens) (UniProt Q07343); experiment: qHTS Assay for Inhibitors of PDE-IV (AID 607; active means well fitted activation curve with a large enough effect in the main read-out, with a control signal flat, not every such curve was filed as active; further: % of control where 0% means no effect); details: HEK293 ACTOne CNG channel cells, membrane potential fluorescence; series mostly up to 22.9 µM
Procedure, shortened: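 Cell-based read-out of cAMP via a modified cyclic nucleotide-gated channel and membrane potential dye (535/590 nm) in HEK293 cells expressing PDE4 endogenously. Compounds tested up to 22.9 uM final; 100 uM RO 20-1724 reference.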

[9] = Primary qHTS for small molecule stabilizers of the endoplasmic reticulum resident proteome: Secreted ER Calcium Modulated Protein (SERCaMP) assay (AID 1508630; active means well fitted curve in the direction sought with a large enough effect; an effect the other way counts as inactive or inconclusive; further: on the % scale 0 is the no-effect control and ±100 the full control effect); details: SH-SY5Y GLuc-SERCaMP (Gaussia luciferase released on ER calcium loss) secretion, thapsigargin, luminescence; series mostly up to 38.4 µM
Procedure, shortened: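 The SH-SY5Y reporter protocol was run at 3 concentrations up to 38.3 uM (primary) or 11 concentrations (follow-up): 16 h compound, 100 nM thapsigargin for 4 h, then extracellular luciferase luminescence.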

[10] = biological target: Cytochrome P450 2C9 (Homo sapiens) (UniProt P11712); experiment: qHTS Assay for Inhibitors and Substrates of Cytochrome P450 2C9 (AID 883; active means well fitted curve in the direction sought with a large enough effect; an effect the other way counts as inactive or inconclusive; further: potency means the concentration at half of the fitted maximal effect; nearly all actives have a fitted effect of over 60% in size); details: recombinant CYP2C9, luciferin-H luminescence, 60 min; series mostly up to 57.1 µM
Procedure, shortened: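 Human CYP2C9 (10nM) hydroxylated Luciferin-H (100uM, at its KM) to luciferin in 25mM KPO4. Compound was preincubated 10 min at 37C, then NADPH regeneration started a 60 min reaction at 37C. Luminescence was read after detection reagent, normalized to 57uM sulphaphenazole.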

[11] = biological target: Cytochrome P450 3A4 (Homo sapiens) (UniProt P08684); experiment: qHTS Assay for Inhibitors and Substrates of Cytochrome P450 3A4 (AID 884; active means well fitted curve in the direction sought with a large enough effect; an effect the other way counts as inactive or inconclusive; further: nearly all actives have a fitted effect of over 50% in size; further: potency means the concentration at half of the fitted maximal effect); details: recombinant CYP3A4, Luciferin-PPXE luminescence; series mostly up to 57.1 µM
Procedure, shortened: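 Luminescent readout of luciferin produced by CYP3A4 (20 nM) dealkylation of Luciferin-PPXE, 25 uM (its KM). NADPH-driven reaction ran 60 min at RT after 10 min compound preincubation; data scaled to 57 uM ketoconazole as 100% inhibition.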

[12] = biological target: Cytochrome P450 3A4 (Homo sapiens) (UniProt P08684); experiment: qHTS Assay for Activators of Cytochrome P450 3A4 (AID 885; active means well fitted curve in the direction sought with a large enough effect; an effect the other way counts as inactive or inconclusive; further: nearly all actives have a fitted effect of over 65% in size); details: recombinant CYP3A4, Luciferin-PPXE luminescence, 60 min; series mostly up to 57.1 µM
Procedure, shortened: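 Luminescent readout of luciferin formed from 25 uM Luciferin-PPXE (KM level) by 20 nM CYP3A4 in 200 mM KPO4, with 60 min NADPH-driven reaction at room temperature after 10 min compound exposure. Ketoconazole (57 uM) defined 100% inhibition.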

[13] = qHTS Assay for Identification of Small Molecule Agonists for Hypoxia Response Element Signaling Pathway (AID 914; active means well fitted activation curve with a large enough effect in the signal ratio, with a control signal flat, not every such curve was filed as active; the % refers to the signal ratio; further: potency means the concentration at half of the fitted maximal effect; on activation: % of control where 0% means no effect); details: ME-180 (cervical carcinoma) HRE-bla reporter, beta-lactamase ratio, CoCl2, 17 h; activation: active compounds read high
Procedure, shortened: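 qHTS titration; ME-180 HRE-bla cells; EC50 CoCl2 co-treatment, 17 h at 37 degrees Celsius; CCF4 dye, ex 405nm, em 460nm and 530nm; %Activity from ratio; AC50.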

[14] = biological target: Lysosomal acid glucosylceramidase (Homo sapiens) (UniProt P04062); experiment: Glucocerebrosidase-p2 (AID 348; in the data active means potency below about 10 µM; further: potency means the concentration at half of the fitted maximal effect); details: purified GBA, blue fluorogenic substrate, 40 min
Procedure, shortened: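 Normal human glucocerebrosidase (0.2 nM) with blue fluorogenic substrate (80 uM final) in citrate/phosphate pH 5.9 with 10mM sodium taurocholate, 0.01% tween-20; 40 min RT, NaOH/glycine stop; fluorescence Ex 365/Em 440; AC50 from a titration from 0.6 nM upwards.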

[15] = biological target: Ubiquitin carboxyl-terminal hydrolase 1 (Homo sapiens) (UniProt O94782); experiment: Inhibitors of USP1/UAF1: Pilot qHTS (AID 504865; active means well fitted curve in the direction sought with a large enough effect; an effect the other way counts as inactive or inconclusive;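 further: rhodamine fluorescence freed from ubiquitin-rhodamine substrate followed over time; top concentration of the series differs between compounds; on the % scale 0 is the no-effect control and ±100 the full control effect; nearly all actives have a fitted effect of over 35% in size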); details: purified USP1/UAF1, Ub-rhodamine cleavage fluorescence; series mostly up to 54.9 µM
Procedure, shortened: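 In 50mM HEPES pH 7.8 containing 0.5mM EDTA, 1mM TCEP, 0.1 mg/ml BSA and 0.01% Tween-20, 1nM USP1/UAF1 is exposed to compound for 15 min, then Ub-Rho (150nM final) is added and fluorescence is read over time.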

[16] = Confirmation and Secondary Assay for Modulators of Hemoglobin Beta Chain Splicing at IVS2 654 locus (AID 910; active means well fitted curve in the direction sought with a large enough effect; an effect the other way counts as inactive or inconclusive;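 further: per-well total GFP intensity by laser scanning cytometry after 2-day treatment; % of control where 0% means no effect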); details: HeLa EGFP-654 splicing reporter, GFP fluorescence, 48 h; series mostly up to 38.3 µM
Procedure, shortened: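 HeLa cells stably carrying EGFP interrupted by mutant beta-globin IVS2-654 intron (CMV-driven) were treated with compound for 2 days at 37C; corrected splicing was scored as total peak GFP intensity per well (488 nm excitation, 500-520 nm emission).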

[17] = Confirmation and Secondary Assay for Modulators of Hemoglobin Beta Chain Splicing at IVS2 705 locus (AID 930; active means well fitted curve in the direction sought with a large enough effect; an effect the other way counts as inactive or inconclusive;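 further: HeLa cells stably expressing the EGFP-705 splicing reporter; GFP fluorescence per well restored by corrected splicing of the IVS2-705 intron in EGFP; % of control where 0% means no effect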); details: HeLa EGFP-705 splicing reporter, GFP fluorescence, 48 h; series mostly up to 38.3 µM
Procedure, shortened: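 Secondary splice-site specificity test uses HeLa expressing CMV-driven EGFP interrupted by IVS2-705; cells were treated 2 days at 37C with 500 nM antisense PNA as positive control.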

Cytochrome P450 1A2 (Homo sapiens), sequence (P05177 whole entry, looked up): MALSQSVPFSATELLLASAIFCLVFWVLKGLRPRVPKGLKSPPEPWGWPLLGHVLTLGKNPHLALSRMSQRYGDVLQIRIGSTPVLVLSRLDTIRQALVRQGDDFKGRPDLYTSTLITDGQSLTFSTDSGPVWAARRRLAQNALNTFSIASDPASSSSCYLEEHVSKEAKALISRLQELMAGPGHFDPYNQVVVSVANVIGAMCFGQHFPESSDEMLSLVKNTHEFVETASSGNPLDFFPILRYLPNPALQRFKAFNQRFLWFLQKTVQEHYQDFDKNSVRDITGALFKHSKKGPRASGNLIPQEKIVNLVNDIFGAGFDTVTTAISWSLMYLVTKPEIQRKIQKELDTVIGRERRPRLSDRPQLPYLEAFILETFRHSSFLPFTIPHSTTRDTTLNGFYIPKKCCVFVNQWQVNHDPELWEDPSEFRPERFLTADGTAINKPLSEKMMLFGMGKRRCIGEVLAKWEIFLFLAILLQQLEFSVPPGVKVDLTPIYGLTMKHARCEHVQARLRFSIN
Cytochrome P450 3A4 (Homo sapiens), sequence (P08684 whole entry, looked up): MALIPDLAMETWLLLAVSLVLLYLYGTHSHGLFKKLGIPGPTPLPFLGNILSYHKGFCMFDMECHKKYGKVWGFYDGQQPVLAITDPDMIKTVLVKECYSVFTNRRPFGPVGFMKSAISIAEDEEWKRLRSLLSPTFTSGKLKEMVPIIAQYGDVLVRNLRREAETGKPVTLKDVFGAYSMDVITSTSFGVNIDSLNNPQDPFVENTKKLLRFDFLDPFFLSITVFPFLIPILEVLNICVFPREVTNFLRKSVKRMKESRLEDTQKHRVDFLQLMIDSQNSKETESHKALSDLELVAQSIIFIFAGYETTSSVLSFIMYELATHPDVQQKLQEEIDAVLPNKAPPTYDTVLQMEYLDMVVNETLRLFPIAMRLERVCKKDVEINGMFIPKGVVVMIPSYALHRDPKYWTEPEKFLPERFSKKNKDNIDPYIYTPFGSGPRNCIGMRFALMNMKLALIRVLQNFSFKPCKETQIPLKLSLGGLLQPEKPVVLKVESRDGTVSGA
Glucocorticoid receptor (Homo sapiens), sequence (P04150 whole entry, looked up, the tested form may be a part): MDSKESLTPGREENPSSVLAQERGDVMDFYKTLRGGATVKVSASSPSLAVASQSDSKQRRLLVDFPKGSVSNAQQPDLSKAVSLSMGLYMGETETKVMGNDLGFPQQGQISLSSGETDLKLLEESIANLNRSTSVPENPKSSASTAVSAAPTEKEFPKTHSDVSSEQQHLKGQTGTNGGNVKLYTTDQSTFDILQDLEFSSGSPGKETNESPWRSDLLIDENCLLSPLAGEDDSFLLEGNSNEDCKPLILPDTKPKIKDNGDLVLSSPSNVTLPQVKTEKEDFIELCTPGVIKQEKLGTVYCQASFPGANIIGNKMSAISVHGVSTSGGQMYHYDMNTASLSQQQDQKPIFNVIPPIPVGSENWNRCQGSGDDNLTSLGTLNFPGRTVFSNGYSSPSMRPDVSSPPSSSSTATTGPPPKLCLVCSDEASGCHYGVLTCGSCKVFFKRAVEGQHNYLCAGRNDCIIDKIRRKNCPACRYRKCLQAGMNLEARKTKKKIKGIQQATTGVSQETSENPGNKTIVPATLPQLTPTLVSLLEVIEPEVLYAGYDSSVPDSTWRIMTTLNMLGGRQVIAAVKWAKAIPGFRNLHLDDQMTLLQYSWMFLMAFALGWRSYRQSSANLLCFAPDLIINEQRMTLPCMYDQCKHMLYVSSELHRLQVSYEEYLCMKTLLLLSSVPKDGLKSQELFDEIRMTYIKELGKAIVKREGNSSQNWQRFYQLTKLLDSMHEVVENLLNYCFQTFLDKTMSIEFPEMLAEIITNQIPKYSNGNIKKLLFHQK
3',5'-cyclic-AMP phosphodiesterase 4B (Homo sapiens), sequence (Q07343 whole entry, looked up): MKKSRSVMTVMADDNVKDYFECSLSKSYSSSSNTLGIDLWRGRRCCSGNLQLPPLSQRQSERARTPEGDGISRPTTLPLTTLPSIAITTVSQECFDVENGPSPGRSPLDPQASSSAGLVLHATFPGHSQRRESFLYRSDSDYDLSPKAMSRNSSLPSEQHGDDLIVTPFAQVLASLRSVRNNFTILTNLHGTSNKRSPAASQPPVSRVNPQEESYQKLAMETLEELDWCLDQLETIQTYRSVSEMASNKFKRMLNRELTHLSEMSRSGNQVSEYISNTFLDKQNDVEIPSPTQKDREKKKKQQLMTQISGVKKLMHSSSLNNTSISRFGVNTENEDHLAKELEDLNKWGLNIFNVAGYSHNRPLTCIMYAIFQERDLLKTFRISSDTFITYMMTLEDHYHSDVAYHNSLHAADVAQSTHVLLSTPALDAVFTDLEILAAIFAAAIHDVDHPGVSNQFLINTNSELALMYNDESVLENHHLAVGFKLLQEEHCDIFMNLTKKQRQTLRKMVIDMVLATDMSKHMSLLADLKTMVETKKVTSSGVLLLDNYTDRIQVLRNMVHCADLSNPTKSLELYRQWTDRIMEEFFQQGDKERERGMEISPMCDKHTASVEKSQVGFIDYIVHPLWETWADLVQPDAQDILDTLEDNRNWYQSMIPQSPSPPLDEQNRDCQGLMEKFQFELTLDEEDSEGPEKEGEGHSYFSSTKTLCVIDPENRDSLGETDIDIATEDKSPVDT
Cytochrome P450 2C9 (Homo sapiens), sequence (P11712 whole entry, looked up): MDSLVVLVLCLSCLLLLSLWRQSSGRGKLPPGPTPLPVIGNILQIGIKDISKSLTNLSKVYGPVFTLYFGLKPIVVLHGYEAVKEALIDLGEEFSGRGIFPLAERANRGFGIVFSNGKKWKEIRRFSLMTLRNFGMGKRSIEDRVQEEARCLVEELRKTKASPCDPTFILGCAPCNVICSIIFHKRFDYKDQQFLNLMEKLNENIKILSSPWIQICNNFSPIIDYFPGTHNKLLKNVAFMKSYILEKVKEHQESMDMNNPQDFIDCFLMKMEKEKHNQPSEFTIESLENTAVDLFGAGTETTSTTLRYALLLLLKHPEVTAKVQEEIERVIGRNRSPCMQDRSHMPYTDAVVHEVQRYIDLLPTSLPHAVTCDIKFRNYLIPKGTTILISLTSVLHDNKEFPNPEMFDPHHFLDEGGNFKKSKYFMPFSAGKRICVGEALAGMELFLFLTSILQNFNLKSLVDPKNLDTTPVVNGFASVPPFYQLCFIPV
Ubiquitin carboxyl-terminal hydrolase 1 (Homo sapiens), sequence (O94782 whole entry, looked up): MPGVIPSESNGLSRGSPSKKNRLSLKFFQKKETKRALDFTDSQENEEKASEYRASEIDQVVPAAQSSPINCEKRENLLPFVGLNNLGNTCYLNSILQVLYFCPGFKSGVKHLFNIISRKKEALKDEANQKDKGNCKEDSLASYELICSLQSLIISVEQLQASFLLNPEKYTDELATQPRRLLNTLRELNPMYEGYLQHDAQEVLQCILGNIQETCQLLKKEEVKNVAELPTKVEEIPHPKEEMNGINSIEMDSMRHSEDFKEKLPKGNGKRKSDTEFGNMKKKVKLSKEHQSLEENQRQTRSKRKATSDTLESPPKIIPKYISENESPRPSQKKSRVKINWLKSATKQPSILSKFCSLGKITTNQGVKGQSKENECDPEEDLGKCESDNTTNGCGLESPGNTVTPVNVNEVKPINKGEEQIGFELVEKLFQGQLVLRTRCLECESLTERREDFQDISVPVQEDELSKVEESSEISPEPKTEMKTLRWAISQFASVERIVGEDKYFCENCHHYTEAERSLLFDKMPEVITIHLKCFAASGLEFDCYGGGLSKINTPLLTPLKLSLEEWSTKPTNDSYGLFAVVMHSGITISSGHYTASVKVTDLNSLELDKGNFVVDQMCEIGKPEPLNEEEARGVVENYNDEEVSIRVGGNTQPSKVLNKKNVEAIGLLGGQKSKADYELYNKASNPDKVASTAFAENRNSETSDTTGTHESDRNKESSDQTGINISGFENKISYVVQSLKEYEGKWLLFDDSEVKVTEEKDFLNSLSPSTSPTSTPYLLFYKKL
Lysosomal acid glucosylceramidase (Homo sapiens), sequence (P04062 whole entry, looked up): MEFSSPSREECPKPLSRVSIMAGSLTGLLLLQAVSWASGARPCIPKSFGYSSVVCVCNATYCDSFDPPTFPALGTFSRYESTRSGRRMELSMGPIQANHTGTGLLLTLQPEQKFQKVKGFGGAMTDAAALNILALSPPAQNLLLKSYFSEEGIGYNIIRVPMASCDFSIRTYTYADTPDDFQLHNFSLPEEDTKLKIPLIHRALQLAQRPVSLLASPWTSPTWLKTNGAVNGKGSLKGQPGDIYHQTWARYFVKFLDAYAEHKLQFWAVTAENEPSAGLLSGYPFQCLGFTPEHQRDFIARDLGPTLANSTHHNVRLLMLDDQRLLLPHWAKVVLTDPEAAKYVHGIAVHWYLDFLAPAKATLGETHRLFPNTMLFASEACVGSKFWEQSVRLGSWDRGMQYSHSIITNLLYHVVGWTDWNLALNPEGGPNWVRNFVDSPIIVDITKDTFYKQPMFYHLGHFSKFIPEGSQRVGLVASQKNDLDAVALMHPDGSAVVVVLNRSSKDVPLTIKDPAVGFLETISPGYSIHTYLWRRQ

SMILES	activity change, negative = inhibition [1]	Potency [2]	activity change, negative = inhibition [3]	activity, negative = inhibition [4]	Potency [5]	Potency [6]	Potency [7]	Potency [8]	outcome [9]	Potency [10]	Potency [11]	Potency [12]	activation [13]	Potency [14]	Potency [13]	Potency [15]	Potency [16]	outcome [17]
COc1ncc2ncc(=O)n(CCC#N)c2n1	1.28%	20 µM (active)	-1.77%	-9.79%	> 9.22 µM	> 46 µM	inactive	inactive	inactive									
COc1cccc(Cn2c(=O)c(CCc3ccccc3)nc3cnc(OC)nc32)c1	-4.92%	12.6 µM (active)	-14.6%	1.12%	> 9.22 µM	> 46 µM			inactive	6.31 µM (active)	2.51 µM (active)	inactive						
COc1ccc(NC(=O)N2CCC3(CC2)CCN(C(=O)c2cccc(F)c2)CC3)cc1	-4.05%	inactive	8.11%	0.897%		> 46 µM	inactive		inactive		inactive							
COc1ccc(-n2c(=O)c(CCc3ccccc3)nc3cnc(N(C)C)nc32)cc1	0.546%	3.16 µM (active)	-2.06%	0.00123%	> 9.22 µM	> 46 µM	inactive	inactive	inactive			inactive	10.3%					
CCNc1ncc2nc(-c3ccc(Cl)cc3)c(=O)n(Cc3cccs3)c2n1					> 9.22 µM	> 46 µM	inactive		inactive					> 11.4 µM	0.126 µM (active)	inactive		
COc1ccc(NC(=O)N2CCCC3(CCN(C(=O)c4cccc(F)c4)CC3)C2)cc1	-26.5%	inactive	-25.3%	-10.9%		29.5 µM (active)	inactive	inactive	inactive			inactive						
O=C(c1cnccn1)N1CCC2(CCCN(c3ccccn3)C2)CC1	-13%	inactive		1.23%		> 46 µM	inactive	inactive	inactive			inactive						
COc1ccccc1CNc1nc(-c2ccc(N(C)C)cc2)nc2ccccc12	1.38%	2.51 µM (active)	-29.6%	20.3%	> 46 µM	> 46 µM	inactive	inactive	inactive		3.16 µM (active)	inactive					inactive	inactive
